Measurements published in PubChem BioAssay (Tox21).
Inconclusive results are not listed. A call without a number means that no potency is given here. Calls of active or inactive are those of the source. The call rests on the fitted dose curve; in most records, active means well fitted activation curve with a large enough effect in the repeat runs; inconclusive means weak or mixed curves; inactive means flat fitted curve, though single readings scatter.

Assay: A CellTox Green Cytotoxicity Assay to monitor cytotoxicity in HEK293 cells - 24 hour (AID 1224875); further: nearly all actives have a fitted effect of over 45% in size
Details: CellTox Green fluorescence; series mostly up to 76.8 µM
How it was run: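 Real-time, in one plate: 600 HEK293 cells/well with dead-cell DNA dye, pinned compound after 5 h, 37 C incubation over 40 h; viable cells give no appreciable fluorescence.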

| Compound | Potency | activity change |
| --- | --- | --- |
| O=C1[C@@H]2[C@H]3CC[C@H](C3)[C@@H]2C(=O)N1CCCCN1CCN(c2ncccn2)CC1 | inactive | – |
| Cc1ccc2c(c1)CCCN2 | inactive | – |
| O=C(NC(Cc1cc(=O)[nH]c2ccccc12)C(=O)O)c1ccc(Cl)cc1 (stereo not drawn) | inactive | – |
| CC(C)(O)CCc1ccccc1 | inactive | – |
| Cc1ccc(N(CCO)CCO)cc1 | inactive | – |
| O=CNNC=O | inactive | – |
| O=C(O)CO | inactive | – |
| CCOc1ncc(F)c(=O)[nH]1 | inactive | – |
| O=C(O)CNC(=O)c1ccccc1I | inactive | – |
| Cc1cc(CCC(=O)OCCOCCOCCOC(=O)CCc2cc(C)c(O)c(C(C)(C)C)c2)cc(C(C)(C)C)c1O | inactive | – |
| COc1cc(C(C)=O)ccc1OCCCN1CCC(c2noc3cc(F)ccc23)CC1 | inactive | – |
| Nc1ccn([C@H]2CS[C@@H](CO)O2)c(=O)n1 | inactive | – |
| C[C@@H]1C[C@H]2[C@@H]3CCC4=CC(=O)C=C[C@]4(C)[C@@]3(F)[C@@H](O)C[C@]2(C)[C@@]1(O)C(=O)COP(=O)(O)O | inactive | – |
| COC(=O)Nc1nc2ccc(C(=O)C3CC3)cc2[nH]1 | inactive | – |
| FC(F)(F)C(F)(F)C(F)(F)C(F)(F)CCI | inactive | – |
| CCCCCCOC(=O)CCCCC | inactive | – |
| O=C(O)CCC(=O)c1ccc(-c2ccccc2)cc1 | inactive | – |

| Compound | Potency | activity change |
| --- | --- | --- |
| CCC(CO)(CO)CO | inactive | – |
| C=CCOC(=O)COCCC(C)C | inactive | – |
| CCOC(=O)C(C)O (stereo not drawn) | inactive | – |
| CCCCCCCC/C=C/C(=O)O | inactive | – |
| CCCCCCC(CO)CCCC (stereo not drawn) | inactive | – |
| Nc1nc(-c2ccc([N+](=O)[O-])cc2)cs1 | inactive | – |
| COC(OC)OC | inactive | – |
| O=c1[nH]c2cc(C(F)(F)F)c(N3CCOCC3)cc2n(CP(=O)(O)O)c1=O | inactive | – |
| CCCCCCCCCCCCCCN(C)C | – | -31.5% [at 15.8 µM, active compounds read high] (inactive) |
| CCCCCCCCCCCCCCCC(=O)OCC | inactive | – |
| COc1ccc(CCN(C)CCCN2CCc3cc(OC)c(OC)cc3CC2=O)cc1OC | inactive | – |
| CCCCC[C@H](O)/C=C/[C@H]1[C@H](O)CC(=O)[C@@H]1C/C=C\CCCC(=O)O | inactive | – |
| CCCC(=O)OC(=O)CCC | inactive | – |
| CC[C@H]1OC(=O)[C@H](C)[C@@H](O[C@H]2C[C@@](C)(OC)[C@@H](O)[C@H](C)O2)[C@H](C)[C@@H](O[C@@H]2O[C@H](C)C[C@H](N(C)C)[C@H]2O)[C@](C)(O)C[C@@H](C)CN(C)[C@H](C)[C@@H](O)[C@]1(C)O | inactive | – |
| NC(=O)CCCCC(N)=O | inactive | – |
| CCCCCCCCCCCCCOC(=O)CCSCCC(=O)OCCCCCCCCCCCCC | – | 16% [at 15.8 µM, active compounds read high] (inactive) |
